Here are results for seven molecules from PubChem BioAssay (NCI).

Assay in all cases: NCI-60 one-dose screen, 48 h (100 = growth as untreated, 0 = no growth, -100 = all killed)
Conditions in all cases: 10 µM unless noted

In experiment [1] the test system is DU-145 prostate.
In experiment [2] the test system is K-562 leukemia.
Experiment [3] deals with MALME-3M melanoma.
Experiment [4] relates to MDA-MB-231 breast.
The test system of experiment [5] is RXF 393 renal.
Experiment [6] deals with SF-268 CNS.
The test system of experiment [7] is SF-295 CNS.
Experiment [8] relates to SF-539 CNS.
Experiment [9] relates to UACC-257 melanoma.
The test system of experiment [10] is M14 melanoma.
The subject of experiment [11] is HCT-15 colon.
Experiment [12] relates to HT29 colon.
Experiment [13] has as its system SNB-75 CNS.
Experiment [14] relates to SNB-19 CNS.
Experiment [15] deals with U251 CNS.
In experiment [16] the test system is PC-3 prostate.
Experiment [17] relates to SK-MEL-5 melanoma.
The test system of experiment [18] is UACC-62 melanoma.
For experiment [19], the system named is LOX IMVI melanoma.
For experiment [20], the system named is SK-MEL-28 melanoma.

Compounds without any hit were thinned out: in the full panel of roughly 83,000, 20% have a hit.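 48-hour exposure, single concentration, 96-well plates; percent growth endpoint where 0 means no net growth. Active: below 10.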 Unmarked numbers belong to inactive results. Activity calls are given as the source filed them.

Consider `COc1ccc(-c2ccc(-c3ccc(C(=N)N)nc3)s2)cc1Cl`, for which the growth in experiment [1] was -92.5% (active); in experiment [2], -29.8% (active); in [3] it was 74.1%; in [4], -75.1% (active); in experiment [5], 56.8%; in experiment [6], -62.8% (active). Moreover, the growth in experiment [7] is -78.4% (active); in [8], -90.6% (active); in experiment [9], 93.5%; in experiment [10] it was -40.6% (active); in experiment [11], -77.4% (active); in [12], 2.52% (active). In addition, the growth was 80.5% in experiment [13]; -35.8% (active) in experiment [14]; -71.7% (active) in [15]; -28.3% (active) in experiment [16]; 76% in experiment [17]; 96.3% in experiment [18]. Also, the growth in experiment [19] was -76.4% (active); in [20], 97.2%.

For the molecule `C[C@]1(O)CC(=O)[C@]2(O)C3=C(C=C[C@]2(O)C1)C(=O)c1c(O)cccc1C3=O`, the growth was -82.3% (active) in [1]; 5.36% (active) in experiment [2]; -96.7% (active) in experiment [3]; 30.2% in [4]; -85.3% (active) in experiment [5]; 85.4% in experiment [6]. Also, the growth in experiment [7] was 89.8%; in experiment [8] it was 82.4%; in experiment [9] it was 77.3%; in experiment [10], -24.8% (active); in experiment [11], -45.5% (active); in [12], 3.93% (active). In addition, the growth in experiment [13] was 20%; in experiment [14] it was 101%; in [15] it was 72.4%; in experiment [16], 72.8%; in [17], -53.7% (active); in experiment [18], 16.5%. Further, the values for the growth in [19] and in experiment [20] were -51.5% (active) and -37.4% (active), respectively.

As for `O=S(=O)(NCCNc1nccc(-c2c(-c3cccc(O)c3)nc3occn23)n1)c1ccc(Br)cc1`, the growth in experiment [1] was 44.8%; in experiment [2], 17.2%; in [3], 15%; in experiment [4], 34.7%; in [5], 28.8%; in experiment [6], 40.8%. Also, the growth in [7] was 78.3%; in experiment [8], 48.7%; in [9], 20.8%; in experiment [10], 17.8%; in experiment [11], 67.3%; in [12], 19.1%. The growth was 56.5% in experiment [13]; 65.8% in [14]; 41% in experiment [15]; 29.9% in experiment [16]; 4.04% (active) in [17]; 5.9% (active) in experiment [18]. The growth is 25.2% in experiment [19] and 26.1% in [20].

`O=C(Nc1ccccc1[N+](=O)[O-])c1ccc(Cl)c(Cl)c1`: the growth in experiment [1] was 102%; in [2], 91.9%; in experiment [3], 93.5%; in [4], 93.2%; in experiment [5], 88.1%; in experiment [6], 89.8%. For the same molecule, the growth is 93.3% in [7]; 89.4% in [8]; 90.8% in [9]; 101% in experiment [10]; 91% in experiment [11]; 98.7% in experiment [12]. In addition, the growth is 69.6% in [13]; 101% in experiment [14]; 86.1% in [15]; 80.3% in experiment [16]; 84.2% in [17]; 87.2% in [18]. Further, the growth in experiment [19] is 85.9%; in experiment [20], 105%.

On to `CSc1nn2c(-c3ccc4ccccc4c3)ccnc2c1C#N`, for which the growth is 43% in [1]; 11.1% in [2]; 10.1% in [3]; 27.3% in experiment [4]; 19% in experiment [5]; 45.3% in [6]. The growth is 8.45% (active) in experiment [7]; 26.3% in experiment [8]; 63% in [9]; 5.19% (active) in experiment [10]; 15.4% in experiment [11]; 2.83% (active) in experiment [12]. Besides, the growth in experiment [13] is -7.71% (active); in experiment [14], 18.3%; in [15], 6.98% (active); in experiment [16], 45.8%; in [17] it was 10.1%; in [18], 18.8%. In addition, the growth in experiment [19] is 21.7%; in [20] it was 38.9%.

Take `c1ccc(CCNc2c3ccccc3nc3ccccc23)cc1`: the growth in [1] is 37.9%; in experiment [2], 25%; in experiment [3] it was 57.1%; in experiment [4] it was 43.3%; in experiment [5] it was 35.3%; in [6] it was 66.5%. The growth was 34.9% in experiment [7]; 28.1% in experiment [8]; 55.2% in [9]; 42.7% in experiment [10]; 23.3% in experiment [11]; 22.1% in [12]. Also, the growth in experiment [13] was 67.6%; in experiment [14] it was 39.5%; in [15], 41.1%; in experiment [16], 35.7%; in experiment [17], 64.7%; in [18], 53.2%. Besides, the growth was 17.6% in experiment [19] and 67.7% in experiment [20].

As for `COc1ccc(/C(C)=C(\c2ccc(Cl)cc2)c2ccc(OCCN3CCCCC3)cc2)cc1`, the growth in experiment [1] is 78.8%; in [2], 3.68% (active); in experiment [3] it was 35.1%; in [4], 45.7%; in experiment [5], 33.5%; in experiment [6], 59.2%. The growth was 7.09% (active) in [7]; 43.9% in experiment [8]; 1.77% (active) in [9]; 4.01% (active) in [10]; 9.98% (active) in experiment [11]; -2.6% (active) in experiment [12]. The growth is 89.1% in [13]; 62.8% in experiment [14]; 36.4% in experiment [15]; 41% in experiment [16]; -39% (active) in experiment [17]; 33.4% in experiment [18]. Further, the growth is 3.11% (active) in [19] and 20.1% in experiment [20].
